Experiment [1] deals with MAP/microtubule affinity-regulating kinase 3 (Homo sapiens) (UniProt P27448). The conditions noted are these: at 1 µM.
Experiment [2] has as its target T1, MAP/microtubule affinity-regulating kinase 4 (Homo sapiens) (UniProt Q96L34).
T1 sequence (whole entry): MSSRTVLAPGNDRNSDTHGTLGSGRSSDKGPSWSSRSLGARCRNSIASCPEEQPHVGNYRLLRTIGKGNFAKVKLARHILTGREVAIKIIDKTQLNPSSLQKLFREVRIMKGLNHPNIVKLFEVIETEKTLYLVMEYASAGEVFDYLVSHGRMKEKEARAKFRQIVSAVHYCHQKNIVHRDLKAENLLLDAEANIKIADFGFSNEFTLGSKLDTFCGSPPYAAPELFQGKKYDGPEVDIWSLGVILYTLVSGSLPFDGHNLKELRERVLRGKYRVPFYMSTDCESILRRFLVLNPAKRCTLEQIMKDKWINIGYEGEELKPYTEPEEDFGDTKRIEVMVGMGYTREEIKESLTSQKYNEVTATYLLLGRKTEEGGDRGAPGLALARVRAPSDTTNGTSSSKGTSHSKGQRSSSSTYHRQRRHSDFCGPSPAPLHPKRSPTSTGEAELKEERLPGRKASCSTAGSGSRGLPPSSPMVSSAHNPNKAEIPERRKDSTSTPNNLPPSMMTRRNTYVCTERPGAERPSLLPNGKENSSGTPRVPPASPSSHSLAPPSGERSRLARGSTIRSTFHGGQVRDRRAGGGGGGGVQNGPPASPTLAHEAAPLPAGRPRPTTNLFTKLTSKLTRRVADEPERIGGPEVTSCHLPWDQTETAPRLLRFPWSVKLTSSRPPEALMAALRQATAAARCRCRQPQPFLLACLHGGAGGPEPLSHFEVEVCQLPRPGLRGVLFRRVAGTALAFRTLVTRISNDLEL
The conditions noted are these: at 0.1 µM.

The target of experiment [3] is T1, MAP/microtubule affinity-regulating kinase 4 (Homo sapiens). The conditions noted are these: at 1 µM.
For experiment [4], the target named is Maternal embryonic leucine zipper kinase (Homo sapiens) (UniProt Q14680). The conditions noted are these: at 0.1 µM.
Maternal embryonic leucine zipper kinase (Homo sapiens), sequence (Q14680 whole entry, looked up): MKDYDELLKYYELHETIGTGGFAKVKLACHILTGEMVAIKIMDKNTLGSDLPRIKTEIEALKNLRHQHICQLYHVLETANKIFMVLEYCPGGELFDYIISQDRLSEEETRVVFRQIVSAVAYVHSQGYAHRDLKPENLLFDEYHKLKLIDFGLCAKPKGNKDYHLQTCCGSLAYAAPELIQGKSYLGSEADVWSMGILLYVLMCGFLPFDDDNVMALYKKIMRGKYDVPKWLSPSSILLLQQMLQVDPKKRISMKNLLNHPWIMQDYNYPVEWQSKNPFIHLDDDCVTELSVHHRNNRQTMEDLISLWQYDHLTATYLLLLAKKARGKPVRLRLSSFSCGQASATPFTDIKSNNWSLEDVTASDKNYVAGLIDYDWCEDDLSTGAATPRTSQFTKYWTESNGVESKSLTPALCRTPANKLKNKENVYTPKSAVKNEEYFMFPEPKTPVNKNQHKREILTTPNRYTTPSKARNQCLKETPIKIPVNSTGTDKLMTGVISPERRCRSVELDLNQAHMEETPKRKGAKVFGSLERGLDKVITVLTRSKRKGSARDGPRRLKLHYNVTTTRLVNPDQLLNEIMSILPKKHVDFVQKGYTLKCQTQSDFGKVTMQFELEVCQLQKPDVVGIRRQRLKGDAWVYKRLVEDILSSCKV
Experiment [5] shares this target. The conditions noted are these: at 1 µM.
Experiment [6] deals with MAP kinase-interacting serine/threonine-protein kinase 1 (Homo sapiens) (UniProt Q9BUB5). The conditions noted are these: at 0.1 µM.
MAP kinase-interacting serine/threonine-protein kinase 1 (Homo sapiens), sequence (Q9BUB5 whole entry, looked up): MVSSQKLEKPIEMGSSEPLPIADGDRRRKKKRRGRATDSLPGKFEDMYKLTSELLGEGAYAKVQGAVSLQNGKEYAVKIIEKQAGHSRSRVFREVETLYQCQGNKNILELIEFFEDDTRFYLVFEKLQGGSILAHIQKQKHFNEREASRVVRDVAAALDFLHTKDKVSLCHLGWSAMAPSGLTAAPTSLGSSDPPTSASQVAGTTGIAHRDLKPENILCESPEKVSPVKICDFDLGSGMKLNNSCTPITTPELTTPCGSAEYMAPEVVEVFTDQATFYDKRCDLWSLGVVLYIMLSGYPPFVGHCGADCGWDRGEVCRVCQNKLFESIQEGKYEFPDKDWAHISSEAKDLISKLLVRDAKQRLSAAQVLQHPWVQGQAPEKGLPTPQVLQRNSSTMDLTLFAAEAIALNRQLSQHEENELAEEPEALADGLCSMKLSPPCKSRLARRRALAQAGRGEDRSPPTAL
For experiment [7] the target is unchanged. The conditions noted are these: at 1 µM.
For experiment [8], the target named is MAP kinase-interacting serine/threonine-protein kinase 2 (Homo sapiens) (UniProt Q9HBH9). The conditions noted are these: at 0.1 µM.
MAP kinase-interacting serine/threonine-protein kinase 2 (Homo sapiens), sequence (Q9HBH9 whole entry, looked up): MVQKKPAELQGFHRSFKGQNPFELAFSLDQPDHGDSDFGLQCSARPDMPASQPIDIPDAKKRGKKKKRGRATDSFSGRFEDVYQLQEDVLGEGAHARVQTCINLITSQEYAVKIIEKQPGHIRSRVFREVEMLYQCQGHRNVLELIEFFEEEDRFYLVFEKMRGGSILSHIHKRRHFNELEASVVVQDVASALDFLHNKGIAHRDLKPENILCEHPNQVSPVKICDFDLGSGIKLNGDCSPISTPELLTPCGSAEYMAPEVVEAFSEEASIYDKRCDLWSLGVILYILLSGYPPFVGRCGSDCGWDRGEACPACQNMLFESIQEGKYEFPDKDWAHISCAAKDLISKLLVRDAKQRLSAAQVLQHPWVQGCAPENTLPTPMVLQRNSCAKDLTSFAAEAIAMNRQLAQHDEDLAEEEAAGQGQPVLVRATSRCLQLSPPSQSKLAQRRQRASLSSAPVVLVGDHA
Experiment [9] shares this target. The conditions noted are these: at 1 µM.
Experiment [10] addresses Serine/threonine-protein kinase MARK2 (Homo sapiens) (UniProt Q7KZI7). The conditions noted are these: at 0.1 µM.
For experiment [11] the target is unchanged. The conditions noted are these: at 1 µM.
The target of experiment [12] is PAS domain-containing serine/threonine-protein kinase (Homo sapiens) (UniProt Q96RG2). The conditions noted are these: at 0.1 µM.
PAS domain-containing serine/threonine-protein kinase (Homo sapiens), sequence (Q96RG2 whole entry, the tested form may be a part): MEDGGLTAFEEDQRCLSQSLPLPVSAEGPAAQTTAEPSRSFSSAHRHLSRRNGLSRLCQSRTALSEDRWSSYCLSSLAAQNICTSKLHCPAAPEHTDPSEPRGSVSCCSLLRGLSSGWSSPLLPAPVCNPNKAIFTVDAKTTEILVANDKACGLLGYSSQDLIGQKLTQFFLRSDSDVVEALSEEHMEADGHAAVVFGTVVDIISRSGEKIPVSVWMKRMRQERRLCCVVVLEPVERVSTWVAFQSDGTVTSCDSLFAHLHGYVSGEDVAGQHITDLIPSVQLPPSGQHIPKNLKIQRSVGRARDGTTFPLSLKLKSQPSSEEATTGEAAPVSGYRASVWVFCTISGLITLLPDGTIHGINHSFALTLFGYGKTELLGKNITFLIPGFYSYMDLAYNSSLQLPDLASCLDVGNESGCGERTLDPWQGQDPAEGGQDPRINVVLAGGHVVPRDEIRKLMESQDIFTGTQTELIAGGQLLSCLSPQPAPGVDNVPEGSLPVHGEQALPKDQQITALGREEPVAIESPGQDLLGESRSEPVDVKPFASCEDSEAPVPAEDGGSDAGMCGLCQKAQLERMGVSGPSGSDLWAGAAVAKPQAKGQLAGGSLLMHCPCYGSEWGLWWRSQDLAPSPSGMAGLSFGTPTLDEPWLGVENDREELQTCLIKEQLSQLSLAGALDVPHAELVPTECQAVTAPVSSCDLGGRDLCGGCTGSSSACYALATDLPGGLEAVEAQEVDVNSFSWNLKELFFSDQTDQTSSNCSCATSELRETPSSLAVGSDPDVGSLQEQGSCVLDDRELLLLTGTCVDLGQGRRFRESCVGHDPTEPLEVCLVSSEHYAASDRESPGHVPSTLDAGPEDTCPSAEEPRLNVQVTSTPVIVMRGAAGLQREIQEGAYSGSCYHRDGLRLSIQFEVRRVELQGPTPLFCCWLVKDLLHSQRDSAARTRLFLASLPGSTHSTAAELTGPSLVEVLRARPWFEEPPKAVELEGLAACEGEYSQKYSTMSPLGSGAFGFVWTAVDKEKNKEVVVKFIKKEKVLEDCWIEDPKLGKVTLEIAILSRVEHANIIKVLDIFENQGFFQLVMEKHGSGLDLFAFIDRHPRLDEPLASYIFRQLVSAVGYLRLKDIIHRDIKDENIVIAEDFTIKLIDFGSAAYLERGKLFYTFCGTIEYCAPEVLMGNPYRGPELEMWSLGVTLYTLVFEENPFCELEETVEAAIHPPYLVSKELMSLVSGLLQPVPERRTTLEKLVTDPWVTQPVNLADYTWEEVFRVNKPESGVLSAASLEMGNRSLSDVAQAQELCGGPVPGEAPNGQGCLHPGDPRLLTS
The target is the same in experiment [13]. The conditions noted are these: at 1 µM.
In experiment [14] the target is Phosphorylase b kinase gamma catalytic chain, skeletal muscle/heart isoform (Homo sapiens) (UniProt Q16816). The conditions noted are these: at 0.1 µM.
Phosphorylase b kinase gamma catalytic chain, skeletal muscle/heart isoform (Homo sapiens), sequence (Q16816 whole entry, looked up, canonical isoform): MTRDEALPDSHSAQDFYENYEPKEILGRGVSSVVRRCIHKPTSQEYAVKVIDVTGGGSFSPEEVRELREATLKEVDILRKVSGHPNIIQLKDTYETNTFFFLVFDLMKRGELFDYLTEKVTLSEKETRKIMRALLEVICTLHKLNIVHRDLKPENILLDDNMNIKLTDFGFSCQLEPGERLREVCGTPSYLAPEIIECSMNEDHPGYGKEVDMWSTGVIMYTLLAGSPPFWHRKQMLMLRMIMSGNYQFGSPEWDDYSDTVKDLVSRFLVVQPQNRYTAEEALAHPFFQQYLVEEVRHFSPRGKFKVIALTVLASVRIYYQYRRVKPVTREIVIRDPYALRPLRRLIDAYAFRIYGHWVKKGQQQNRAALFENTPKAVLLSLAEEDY
Experiment [15] has the same target. The conditions noted are these: at 1 µM.
Experiment [16] addresses T2, Phosphorylase b kinase gamma catalytic chain, liver/testis isoform (Homo sapiens) (UniProt P15735).
T2 sequence (whole entry): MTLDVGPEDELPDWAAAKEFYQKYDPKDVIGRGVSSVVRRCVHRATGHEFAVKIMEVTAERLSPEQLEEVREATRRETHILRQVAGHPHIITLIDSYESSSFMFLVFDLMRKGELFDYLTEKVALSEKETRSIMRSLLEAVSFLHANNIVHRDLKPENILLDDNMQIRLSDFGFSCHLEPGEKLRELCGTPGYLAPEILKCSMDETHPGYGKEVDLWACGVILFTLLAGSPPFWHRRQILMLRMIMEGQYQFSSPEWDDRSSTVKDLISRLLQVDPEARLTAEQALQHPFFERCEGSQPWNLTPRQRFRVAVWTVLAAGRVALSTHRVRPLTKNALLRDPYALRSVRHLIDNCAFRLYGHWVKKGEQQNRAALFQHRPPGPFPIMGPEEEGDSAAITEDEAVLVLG
The conditions noted are these: at 0.1 µM.

The target in experiment [17] is T2, Phosphorylase b kinase gamma catalytic chain, liver/testis isoform (Homo sapiens). The conditions noted are these: at 1 µM.
Experiment [18] concerns the target Serine/threonine-protein kinase pim-1 (Homo sapiens) (UniProt P11309). The conditions noted are these: at 0.1 µM.
Experiment [19] has the same target. The conditions noted are these: at 1 µM.
The target in experiment [20] is Serine/threonine-protein kinase pim-2 (Homo sapiens) (UniProt Q9P1W9). The conditions noted are these: at 0.1 µM.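 Note: reported value is the mean percent inhibition of PIM2, measured in the GSK PKIS kinase inhibitor set screen.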

These results are taken from ChEMBL document CHEMBL1961873, “Compounds: GSK PKIS; Assays: Nanosyn kinase panel” (2012).

Each structure is given as a SMILES string.

Serine/threonine-protein kinase MARK2 (Homo sapiens), sequence (Q7KZI7 whole entry): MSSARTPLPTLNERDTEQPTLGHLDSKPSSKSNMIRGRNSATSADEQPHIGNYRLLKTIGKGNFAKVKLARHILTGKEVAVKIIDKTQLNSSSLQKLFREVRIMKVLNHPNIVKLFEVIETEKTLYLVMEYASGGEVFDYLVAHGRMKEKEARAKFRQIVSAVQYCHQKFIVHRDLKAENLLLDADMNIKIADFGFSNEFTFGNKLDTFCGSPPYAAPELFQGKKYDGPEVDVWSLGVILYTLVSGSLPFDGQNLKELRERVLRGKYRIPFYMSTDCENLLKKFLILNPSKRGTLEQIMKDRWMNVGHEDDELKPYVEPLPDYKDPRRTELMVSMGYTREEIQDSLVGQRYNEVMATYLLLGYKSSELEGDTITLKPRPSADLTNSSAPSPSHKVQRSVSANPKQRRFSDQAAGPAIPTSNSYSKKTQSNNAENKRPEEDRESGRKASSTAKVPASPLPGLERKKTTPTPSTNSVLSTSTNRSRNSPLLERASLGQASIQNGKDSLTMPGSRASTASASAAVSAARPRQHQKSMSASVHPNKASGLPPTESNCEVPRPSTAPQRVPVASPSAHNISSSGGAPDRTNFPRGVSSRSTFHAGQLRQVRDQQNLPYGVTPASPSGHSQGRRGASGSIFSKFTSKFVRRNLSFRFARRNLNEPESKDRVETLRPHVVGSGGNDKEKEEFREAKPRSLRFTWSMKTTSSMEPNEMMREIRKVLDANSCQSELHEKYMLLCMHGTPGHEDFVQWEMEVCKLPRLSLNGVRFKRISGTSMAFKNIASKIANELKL
MAP/microtubule affinity-regulating kinase 3 (Homo sapiens), sequence (P27448 whole entry, looked up): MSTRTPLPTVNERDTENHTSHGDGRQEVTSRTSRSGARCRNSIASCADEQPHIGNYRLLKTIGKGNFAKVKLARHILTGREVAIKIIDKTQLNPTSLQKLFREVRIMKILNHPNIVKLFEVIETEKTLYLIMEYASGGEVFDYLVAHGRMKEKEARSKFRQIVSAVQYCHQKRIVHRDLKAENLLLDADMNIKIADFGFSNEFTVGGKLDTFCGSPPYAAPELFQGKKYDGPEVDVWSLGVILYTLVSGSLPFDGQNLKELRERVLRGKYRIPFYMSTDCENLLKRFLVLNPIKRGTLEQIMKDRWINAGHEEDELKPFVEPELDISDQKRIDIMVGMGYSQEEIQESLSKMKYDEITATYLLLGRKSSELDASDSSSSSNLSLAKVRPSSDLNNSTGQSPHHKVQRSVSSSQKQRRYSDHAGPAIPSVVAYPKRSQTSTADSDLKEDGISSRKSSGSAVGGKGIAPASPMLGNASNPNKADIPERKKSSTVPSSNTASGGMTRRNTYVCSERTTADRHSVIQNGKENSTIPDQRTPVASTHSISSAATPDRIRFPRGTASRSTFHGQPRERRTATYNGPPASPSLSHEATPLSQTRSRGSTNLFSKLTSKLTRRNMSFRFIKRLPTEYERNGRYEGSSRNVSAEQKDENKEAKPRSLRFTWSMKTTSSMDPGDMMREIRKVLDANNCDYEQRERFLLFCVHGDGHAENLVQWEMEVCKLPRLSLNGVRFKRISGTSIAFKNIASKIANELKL

For orientation: inhibition means the change of the read-out against control, counted positive when it falls. `O=C(Nc1n[nH]c2cc(-c3ccc(F)cc3)ccc12)C1CC1`: the inhibition in [1] was 4.76%; in experiment [2], 2%; in experiment [3], 3.26%; in [4], 4.84%; in experiment [5], 8.01%; in experiment [6] it was 4.85%. Also, the inhibition is 25.8% in [7]; 1.37% in [8]; 7.23% in [9]; 1.15% in experiment [10]; 2.24% in experiment [11]; -0.52% in experiment [12]. Also, the inhibition in experiment [13] was -1.02%; in experiment [14], 3.89%; in experiment [15] it was 6.4%; in [16], 6.96%; in experiment [17], 2.35%; in experiment [18], 0.88%. Also, the results for the inhibition in experiment [19] and in experiment [20] were 3.11% and -0.18%, respectively.

As for `c1ccc(COc2ccc(Nc3ncnc4ccc(-c5ccco5)cc34)cc2)cc1`, the inhibition in [1] is 3.2%; in experiment [2], 0.96%; in [3], 1.77%; in experiment [4], 0.14%; in experiment [5] it was -3.64%; in [6], 1.35%. For the same molecule, the inhibition in experiment [7] was 5.5%; in experiment [8] it was 2.49%; in [9] it was 8.27%; in experiment [10], -1.72%; in [11], 1.38%; in experiment [12] it was 0.95%. The inhibition in [13] is 1.6%; in experiment [14], 4.05%; in [15], 5.22%; in [16], 1.07%; in experiment [17] it was 2.25%; in [18], -1.26%. Also, the results for the inhibition in experiment [19] and in experiment [20] were 0.42% and 0.63%, respectively.

For `COc1ccc(-c2cc3c(N)ncnc3o2)cc1`, the inhibition was 4.01% in [1]; 0.16% in experiment [2]; 1.62% in experiment [3]; -3.33% in experiment [4]; -1.79% in [5]; 0.35% in experiment [6]. In addition, the inhibition is 2% in [7]; 0.74% in experiment [8]; 4.21% in [9]; -0.22% in [10]; 3.33% in experiment [11]; 1.26% in experiment [12]. The inhibition is 0.48% in [13]; 0.47% in [14]; 2.53% in experiment [15]; -1.54% in experiment [16]; -2.23% in [17]; -1.06% in experiment [18]. Besides, the inhibition in experiment [19] turned out to be 2.3%; in experiment [20], 0.27%.

For the molecule `Nc1nc(-c2cccc(Cl)c2)c(-c2ccc3ncccc3n2)s1`, the inhibition was 6.68% in experiment [1]; 1.87% in [2]; -0.31% in experiment [3]; 4.19% in [4]; 11.3% in experiment [5]; 3.39% in experiment [6]. The inhibition is 9.69% in experiment [7]; 2.72% in experiment [8]; 7.56% in [9]; 1.01% in experiment [10]; -0.63% in [11]; 0.04% in experiment [12]. The inhibition in experiment [13] came out at 1.47%; in experiment [14], 6.45%; in experiment [15], 11.3%; in experiment [16], 5.42%; in experiment [17] it was 10.1%; in experiment [18], 1.14%. The inhibition was 3.59% in experiment [19] and -0.44% in experiment [20].

For the molecule `COc1ccc2c(-c3ccnc(Nc4cccc(OC(F)(F)F)c4)n3)cnn2n1`, the inhibition in [1] stood at 6.67%; in [2], 1.08%; in experiment [3], 3.99%; in experiment [4], 1.72%; in experiment [5], 11.1%; in [6], 3.13%. In addition, the inhibition in experiment [7] is 9.47%; in experiment [8] it was 2.32%; in experiment [9] it was 8.78%; in experiment [10], -0.54%; in experiment [11], 2.62%; in [12], -0.05%. In addition, the inhibition in experiment [13] stood at 0.2%; in [14], 2.28%; in [15] it was 8.92%; in experiment [16] it was 6.32%; in [17] it was 8.34%; in experiment [18], 1.24%. The values for the inhibition in experiment [19] and in experiment [20] were 0.36% and -0.29%, respectively.

Regarding `CCn1c(-c2nonc2N)nc2cnc(Oc3cccc(NC(=O)c4ccc(N(C)C)cc4)c3)cc21`, the inhibition in [1] worked out at 12.2%; in experiment [2], 0.81%; in experiment [3], 3.87%; in [4], 8.41%; in experiment [5], 44.2%; in [6] it was 2.31%. Besides, the inhibition is 11.5% in experiment [7]; 3.41% in [8]; 27.8% in experiment [9]; 0.56% in [10]; 11% in [11]; -0.49% in experiment [12]. Further, the inhibition in experiment [13] was 1.54%; in experiment [14] it was -0.31%; in [15] it was 2.21%; in [16], 1.21%; in experiment [17], -0.74%; in experiment [18], 0.69%. The inhibition was 8.74% in experiment [19] and -0.19% in experiment [20].

In the case of `COc1ccc(-c2nn3ncccc3c2-c2ccnc(Nc3ccc4c(c3)OCCO4)n2)cc1`, the inhibition was 1.83% in experiment [1]; 1.34% in [2]; 0.93% in experiment [3]; -1.54% in [4]; 2.58% in experiment [5]; 0.71% in experiment [6]. Also, the inhibition in experiment [7] was 0.14%; in experiment [8], -0.13%; in [9], 1.25%; in [10] it was -1.35%; in [11] it was -0.07%; in experiment [12] it was 1.07%. Also, the inhibition in experiment [13] is 0.37%; in [14] it was 2.6%; in experiment [15], 6.21%; in experiment [16], 0.91%; in experiment [17] it was 0.83%; in experiment [18], 0.46%. For the same molecule, the inhibition was -0.36% in experiment [19] and 0.54% in [20].

On to `Nc1ncc(-c2cccc(S(N)(=O)=O)c2)c2scc(-c3ccc(F)c(Cl)c3)c12`, for which the inhibition in experiment [1] is 5.19%; in experiment [2], 3.07%; in experiment [3], 5.58%; in experiment [4], 5.13%; in experiment [5] it was 2.9%; in [6], 3.42%. The inhibition turned out to be 4.48% in [7]; 1.7% in experiment [8]; 6.22% in [9]; 0.24% in [10]; 2.5% in experiment [11]; 0.62% in [12]. Further, the inhibition in experiment [13] is 1.05%; in experiment [14], 4.52%; in experiment [15], 5.24%; in experiment [16] it was 6.23%; in experiment [17] it was 6.66%; in experiment [18] it was 0.81%. For the same molecule, the inhibition in experiment [19] was 0.67%; in experiment [20] it was 0.52%.
